# Results reported in PubChem BioAssay (NCATS).
# Results filed as inconclusive are left out. Entries that show only a call come without a potency. Calls of active or inactive are those of the source. Unless noted, calls follow the shape of the dose curve; as a rule, active = well fitted inhibition curve with a large enough effect; inconclusive = small, poorly fitted or top-dose-only effect; inactive = flat fitted curve, though single readings scatter.
# Tests used:
# [1] = qHTS drug screen for cell cycle checkpoint inhibitors in PARPi-resistant BRCA-mutant ovarian cancer cell lines. (AID 1963452; calls by dose curve); details: PEO1/OlaR viability, CellTiter-Glo luminescence, 96 h, stronger effect = lower value
# Summary of the method: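 PEO1, PEO4 and PEO1/OlaR ovarian cancer cells, 600 per well, exposed 96 h at 37C to a dilution series. Viability read by CellTiter-Glo luminescence, normalized to DMSO and empty wells; activity summarized as Z-AUC.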
# [2] = qHTS profiling for inhibitors of Plasmodium falciparum proliferation (AID 504749); also: nearly all actives have a fitted effect of over 60% in size; also: potency is read from the fitted curve at half-maximal effect; details: P. falciparum in erythrocytes, SYBR Green DNA, 72 h
# Summary of the method: (§1)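 SYBR Green fluorescence (ex 485 nm, em 535 nm) reports parasite DNA after 72 h compound exposure of infected red cells at 0.3% parasitemia, 2.5% hematocrit; signal normalized to 0.29 uM artemisinin and vehicle wells.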
# 3D7 = assay: as above; details: P. falciparum in erythrocytes, SYBR Green DNA, 72 h; series mostly up to 28.7 µM
# Summary of the method: as §1
# 7G8 = assay: as above; details: P. falciparum in erythrocytes, SYBR Green DNA, 72 h; series mostly up to 28.7 µM
# Summary of the method: as §1
# AA1029 = assay: as above; details: P. falciparum in erythrocytes, SYBR Green DNA, 72 h; series mostly up to 28.7 µM
# Summary of the method: as §1
# AS120 = assay: as above; details: P. falciparum in erythrocytes, SYBR Green DNA, 72 h; series mostly up to 28.7 µM
# Summary of the method: as §1
# ATS189 = assay: as above; details: P. falciparum in erythrocytes, SYBR Green DNA, 72 h; series mostly up to 28.7 µM
# Summary of the method: as §1
# ATS95 = assay: as above; details: P. falciparum in erythrocytes, SYBR Green DNA, 72 h; series mostly up to 28.7 µM
# Summary of the method: as §1
# C2A = assay: as above; details: P. falciparum in erythrocytes, SYBR Green DNA, 72 h; series mostly up to 28.7 µM
# Summary of the method: as §1
# CP185 = assay: as above; details: P. falciparum in erythrocytes, SYBR Green DNA, 72 h; series mostly up to 28.7 µM
# Summary of the method: as §1
# CP191 = assay: as above; details: P. falciparum in erythrocytes, SYBR Green DNA, 72 h; series mostly up to 28.7 µM
# Summary of the method: as §1
# CP192 = assay: as above; details: P. falciparum in erythrocytes, SYBR Green DNA, 72 h; series mostly up to 28.7 µM
# Summary of the method: as §1
# CP194 = assay: as above; details: P. falciparum in erythrocytes, SYBR Green DNA, 72 h; series mostly up to 28.7 µM
# Summary of the method: as §1
# CP201 = assay: as above; details: P. falciparum in erythrocytes, SYBR Green DNA, 72 h; series mostly up to 28.7 µM
# Summary of the method: as §1
# CP211 = assay: as above; details: P. falciparum in erythrocytes, SYBR Green DNA, 72 h; series mostly up to 28.7 µM
# Summary of the method: as §1
# CP215 = assay: as above; details: P. falciparum in erythrocytes, SYBR Green DNA, 72 h; series mostly up to 28.7 µM
# Summary of the method: as §1
# CP217 = assay: as above; details: P. falciparum in erythrocytes, SYBR Green DNA, 72 h; series mostly up to 28.7 µM
# Summary of the method: as §1
# CP237 = assay: as above; details: P. falciparum in erythrocytes, SYBR Green DNA, 72 h; series mostly up to 28.7 µM
# Summary of the method: as §1
# CP238 = assay: as above; details: P. falciparum in erythrocytes, SYBR Green DNA, 72 h; series mostly up to 28.7 µM
# Summary of the method: as §1
# CP203 = assay: as above; details: P. falciparum in erythrocytes, SYBR Green DNA, 72 h; series mostly up to 28.7 µM
# Summary of the method: as §1
# [3] = measured here: PEO1 parental Z-AUC
# [4] = at 28.7 µM (top of the series), parasite line A
# [5] = at 28.7 µM (top of the series), parasite line B
# [6] = at 12.8 µM (top of the series), parasite line A
# [7] = at 12.8 µM (top of the series), parasite line B
smiles,measurement,setting,value
C#C[C@]1(O)CC[C@H]2[C@@H]3CCc4cc(OC)ccc4[C@H]3CC[C@@]21C,Z-AUC,[1],1.12 (inactive)
same,Z-AUC,[1]; [3],0.901
same,Z-AUC,[1]; measured here: PEO4 Z-AUC,1.32
same,"activity, negative = inhibition",[2]; [4],1.32% (inactive)
same,"activity, negative = inhibition",[2]; [5],15.1% (inactive)
same,Potency,3D7,inactive
same,Potency,7G8,inactive
same,Potency,AA1029,inactive
same,Potency,AS120,inactive
same,Potency,ATS189,inactive
same,Potency,ATS95,inactive
same,Potency,C2A,inactive
same,Potency,CP185,inactive
same,Potency,CP191,inactive
same,Potency,CP192,inactive
same,Potency,CP194,inactive
same,Potency,CP201,inactive
same,Potency,CP211,inactive
same,Potency,CP215,inactive
same,Potency,CP217,inactive
same,Potency,CP237,inactive
same,Potency,CP238,inactive
Cc1c(-c2ccccc2)oc2c(C(=O)OCCN3CCCCC3)cccc2c1=O,"activity, negative = inhibition",[2]; [6],0.972% (inactive)
same,"activity, negative = inhibition",[2]; [7],6.11% (inactive)
same,Potency,3D7,inactive
same,Potency,7G8,inactive
same,Potency,AA1029,inactive
same,Potency,AS120,inactive
same,Potency,ATS189,inactive
same,Potency,ATS95,inactive
same,Potency,C2A,inactive
same,Potency,CP185,inactive
same,Potency,CP191,inactive
same,Potency,CP192,inactive
same,Potency,CP194,inactive
same,Potency,CP201,inactive
same,Potency,CP203,inactive
same,Potency,CP211,inactive
same,Potency,CP215,inactive
same,Potency,CP217,inactive
same,Potency,CP237,inactive
same,Potency,CP238,inactive
Cc1ccc(O)c([C@H](CCN(C(C)C)C(C)C)c2ccccc2)c1,Z-AUC,[1],-0.294 (inactive)
same,Z-AUC,[1]; [3],-0.8
same,Z-AUC,[1]; measured here: PEO4 Z-AUC,-0.815
same,Potency,[2]; parasite line A,7.08 µM (active)
same,Potency,[2]; parasite line B,3.98 µM (active)
same,Potency,3D7,6.31 µM (active)
same,Potency,7G8,1 µM (active)
same,Potency,AA1029,3.16 µM (active)
same,Potency,AS120,2.51 µM (active)
same,Potency,ATS189,3.98 µM (active)
same,Potency,ATS95,3.55 µM (active)
same,Potency,C2A,11.2 µM (active)
same,Potency,CP185,10 µM (active)
same,Potency,CP191,7.08 µM (active)
same,Potency,CP192,13.5 µM (active)
same,Potency,CP194,5.36 µM (active)
same,Potency,CP201,13.5 µM (active)
same,Potency,CP203,3.79 µM (active)
same,Potency,CP211,9.53 µM (active)
same,Potency,CP215,6.75 µM (active)
same,Potency,CP217,5.01 µM (active)
same,Potency,CP237,5.01 µM (active)
same,Potency,CP238,4.47 µM (active)
CCCCCN=C(N)N/N=C/c1c[nH]c2ccc(OC)cc12,Z-AUC,[1],-0.801 (inactive)
same,Z-AUC,[1]; [3],-1.05
same,Z-AUC,[1]; measured here: PEO4 Z-AUC,-1.17
same,Potency,[2]; parasite line A,8.91 µM (active)
same,Potency,[2]; parasite line B,12.6 µM (active)
same,Potency,3D7,8.91 µM (active)
same,Potency,7G8,1 µM (active)
same,Potency,AS120,10 µM (active)
same,Potency,ATS189,5.01 µM (active)
same,Potency,CP191,7.94 µM (active)
same,Potency,CP192,inactive
same,Potency,CP237,5.01 µM (active)
O=C(Nc1ncc([N+](=O)[O-])s1)c1cccs1,"activity, negative = inhibition",[2]; [4],5.2% (inactive)
same,"activity, negative = inhibition",[2]; [5],-2.66% (inactive)
same,Potency,3D7,inactive
same,Potency,7G8,inactive
same,Potency,AA1029,inactive
same,Potency,AS120,inactive
same,Potency,ATS189,inactive
same,Potency,ATS95,inactive
same,Potency,C2A,inactive
same,Potency,CP185,inactive
same,Potency,CP191,inactive
same,Potency,CP192,inactive
same,Potency,CP194,inactive
same,Potency,CP201,inactive
same,Potency,CP203,inactive
same,Potency,CP211,inactive
same,Potency,CP215,inactive
same,Potency,CP217,inactive
same,Potency,CP237,inactive
same,Potency,CP238,inactive
CC(=O)OC[C@H]1O[C@@H](n2ncc(=O)[nH]c2=O)[C@H](OC(C)=O)[C@@H]1OC(C)=O,"activity, negative = inhibition",[2]; [4],3.78% (inactive)
same,"activity, negative = inhibition",[2]; [5],0.953% (inactive)
same,Potency,3D7,inactive
same,Potency,7G8,inactive
same,Potency,AA1029,inactive
same,Potency,AS120,inactive
same,Potency,ATS189,inactive
same,Potency,ATS95,inactive
same,Potency,C2A,inactive
same,Potency,CP185,inactive
same,Potency,CP191,inactive
same,Potency,CP192,inactive
same,Potency,CP194,inactive
same,Potency,CP201,inactive
same,Potency,CP203,inactive
same,Potency,CP211,inactive
same,Potency,CP215,inactive
same,Potency,CP217,inactive
same,Potency,CP237,inactive
same,Potency,CP238,inactive
CCNC(=O)NCc1cccc(Cl)c1,"activity, negative = inhibition",[2]; [4],14.6% (inactive)
same,"activity, negative = inhibition",[2]; [5],3.44% (inactive)
same,Potency,3D7,inactive
same,Potency,7G8,inactive
same,Potency,AA1029,inactive
same,Potency,AS120,inactive
same,Potency,ATS189,inactive
same,Potency,ATS95,inactive
same,Potency,C2A,inactive
same,Potency,CP185,inactive
same,Potency,CP191,inactive
same,Potency,CP192,inactive
same,Potency,CP194,inactive
same,Potency,CP201,inactive
same,Potency,CP203,inactive
same,Potency,CP211,inactive
same,Potency,CP215,inactive
same,Potency,CP217,inactive
same,Potency,CP237,inactive
same,Potency,CP238,inactive
NCCNC(=O)c1ccc(Cl)cn1,"activity, negative = inhibition",[2]; [4],-3.24% (inactive)
same,"activity, negative = inhibition",[2]; [5],-5.67% (inactive)
same,Potency,3D7,inactive
same,Potency,7G8,inactive
same,Potency,AA1029,inactive
same,Potency,AS120,inactive
same,Potency,ATS189,inactive
same,Potency,ATS95,inactive
same,Potency,C2A,inactive
same,Potency,CP185,inactive
same,Potency,CP191,inactive
same,Potency,CP192,inactive
same,Potency,CP194,inactive
same,Potency,CP201,inactive
same,Potency,CP203,inactive
same,Potency,CP211,inactive
same,Potency,CP215,inactive
same,Potency,CP217,inactive
same,Potency,CP237,inactive
same,Potency,CP238,inactive
COc1cc(C(=O)NCc2ccc(OCCN(C)C)cc2)cc(OC)c1OC,"activity, negative = inhibition",[2]; [6],-2.54% (inactive)
same,"activity, negative = inhibition",[2]; [7],-4.52% (inactive)
same,Potency,3D7,inactive
same,Potency,7G8,inactive
same,Potency,AA1029,inactive
same,Potency,AS120,inactive
same,Potency,ATS189,inactive
same,Potency,ATS95,inactive
same,Potency,C2A,inactive
same,Potency,CP185,inactive
same,Potency,CP191,inactive
same,Potency,CP192,inactive
same,Potency,CP194,inactive
same,Potency,CP201,inactive
same,Potency,CP203,inactive
same,Potency,CP211,inactive
same,Potency,CP215,inactive
same,Potency,CP217,inactive
same,Potency,CP237,inactive
same,Potency,CP238,inactive
COc1cc(C(=O)N2CCCCCCC2)cc(OC)c1OC,"activity, negative = inhibition",[2]; [4],22.3% (inactive)
same,"activity, negative = inhibition",[2]; [5],22.7% (inactive)
same,Potency,3D7,inactive
same,Potency,7G8,inactive
same,Potency,AA1029,inactive
same,Potency,AS120,inactive
same,Potency,ATS189,inactive
same,Potency,ATS95,inactive
same,Potency,C2A,inactive
same,Potency,CP185,inactive
same,Potency,CP191,inactive
same,Potency,CP192,inactive
same,Potency,CP194,inactive
same,Potency,CP201,inactive
same,Potency,CP203,inactive
same,Potency,CP211,inactive
same,Potency,CP215,inactive
same,Potency,CP217,inactive
same,Potency,CP237,inactive
same,Potency,CP238,inactive
NC(=S)N/N=C/c1cccnc1,"activity, negative = inhibition",[2]; [4],13.2% (inactive)
same,"activity, negative = inhibition",[2]; [5],8.73% (inactive)
same,Potency,3D7,inactive
same,Potency,7G8,inactive
same,Potency,AA1029,inactive
same,Potency,AS120,inactive
same,Potency,ATS189,inactive
same,Potency,ATS95,inactive
same,Potency,C2A,inactive
same,Potency,CP185,inactive
same,Potency,CP191,inactive
same,Potency,CP192,inactive
same,Potency,CP194,inactive
same,Potency,CP201,inactive
same,Potency,CP203,inactive
same,Potency,CP211,inactive
same,Potency,CP215,inactive
same,Potency,CP217,inactive
same,Potency,CP237,inactive
same,Potency,CP238,inactive
CCOc1ccccc1C(N)=O,"activity, negative = inhibition",[2]; [4],-8% (inactive)
same,"activity, negative = inhibition",[2]; [5],15.4% (inactive)
same,Potency,3D7,inactive
same,Potency,7G8,inactive
same,Potency,AA1029,inactive
same,Potency,AS120,inactive
same,Potency,ATS189,inactive
same,Potency,ATS95,inactive
same,Potency,C2A,inactive
same,Potency,CP185,inactive
same,Potency,CP191,inactive
same,Potency,CP192,inactive
same,Potency,CP194,inactive
same,Potency,CP201,inactive
same,Potency,CP203,inactive
same,Potency,CP211,inactive
same,Potency,CP215,inactive
same,Potency,CP217,inactive
same,Potency,CP237,inactive
same,Potency,CP238,inactive
